Screening results from PubChem.
CYP2C9 inh – human CYP2C9 inhibition. inhibition, % at 5 µM. 20% of 96,000 active. P11712. AID 777. CYP2C9 Supersomes, luciferin-H conversion, luminescence;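 active = blocking of liver enzyme CYP2C9 beyond about 50% at 5 µM, limit read from the data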
CYP2C19 act – increases human CYP2C19 enzyme activity | P33261 | recombinant CYP2C19, luciferin-H EGE luminescence; stronger effect = higher value; 0 = fully inhibited enzyme, 1 = untreated enzyme | activation factor at 5 µM | 96,000 tested, under 10 active | AID 1025;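 active = activation factor of at least 2 at 5 µM in the primary screen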;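 note: 0 = wells with 2.5 mM tranylcypromine and 1 = vehicle-only wells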
D1 mod – allosterically modulates the human D1 dopamine receptor; P21728; HEK293 D1, CRE-luciferase, dopamine EC30 potentiation; actives deviate in either direction; B-score at 10 µM; 5.9% of 58,000 active; AID 641;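 active = luminescence count or its row- and column-corrected plate score outside the 99.7% band of the plate's sample wells, on either side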
Target sequence (P21728 whole entry, looked up): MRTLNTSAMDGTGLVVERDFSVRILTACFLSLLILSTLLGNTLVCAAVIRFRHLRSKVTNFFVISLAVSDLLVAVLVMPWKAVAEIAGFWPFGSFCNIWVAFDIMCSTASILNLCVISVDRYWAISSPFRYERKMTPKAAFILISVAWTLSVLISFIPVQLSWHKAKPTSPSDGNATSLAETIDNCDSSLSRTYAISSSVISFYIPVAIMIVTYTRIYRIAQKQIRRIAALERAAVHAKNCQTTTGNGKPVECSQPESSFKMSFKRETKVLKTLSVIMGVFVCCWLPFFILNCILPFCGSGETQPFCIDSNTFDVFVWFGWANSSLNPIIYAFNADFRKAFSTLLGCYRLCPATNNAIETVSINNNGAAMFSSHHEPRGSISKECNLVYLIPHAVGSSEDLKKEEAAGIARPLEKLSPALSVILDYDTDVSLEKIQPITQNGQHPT
CYP2C19 inhib – blocks human cytochrome P450 2C19; P33261; CYP2C19 Supersomes, luciferin-H EGE luminescence, 30 min; inhibition, % at 5 µM; 21% of 96,000 active;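 active = CYP2C19 inhibition above a set limit at 5 µM in the primary screen, cut at about 50% in these data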;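 note: plate controls were negative control wells for no effect and 2.5 mM tranylcypromine positive control for full effect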
CYP2C9 act – CYP2C9 (human) activation | activation factor at 5 µM | AID 1024 | P11712 | 1.4% of 96,000 active | recombinant CYP2C9, luciferin-H conversion, luminescence; stronger effect = higher value; factor 1 = untreated enzyme, 0 = blocked;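 active = activation factor of 2 or more for CYP2C9 at a 5 µM dose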;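 note: 0 = sulfaphenazole-blocked wells and 1 = vehicle-only wells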
DAT uptake mod – modulates human dopamine transporter uptake under cocaine. LLC-PK1 hDAT cells, [14C]-dopamine uptake with cocaine IC80; actives deviate in either direction. Q01959. B-score at 10 µM. 1.3% of 110,000 active;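 active = Z score or B-score, a plate-position-corrected score, falls beyond the plate's 99.7% confidence bounds, in either direction; inactive = both scores lie inside the 99.7% bounds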;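 note: scored against the spread of the other compound wells on the same plate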
Starred values were filed as active, the others as inactive; / = no result shown. The list is not random: actives were taken first. Their share in the collection is about 28%.

SMILES	CYP2C9 inh	CYP2C19 act	D1 mod	CYP2C19 inhib	CYP2C9 act	DAT uptake mod
O=C(Nc1ccccc1N1CCN(C(=O)c2ccc(Cl)cc2)CC1)c1ccc2c(c1)OCO2	84*	0.1	-0.63	90*	0.2	-0.059
c1ccc(-c2nc3cnccn3c2Nc2ccc3c(c2)OCCO3)cc1	/	/	0.56	/	/	2.5*
CCOCCCNC(=O)C1CCCCN1S(=O)(=O)c1ccc(F)cc1 (stereo not drawn)	6	0.8	/	19	0.9	-0.87
CCc1c(C)c2nncn2[nH]c1=O	-8	1.1	-0.097	-12	1.1	0.6
C=CCn1c(SCC(=O)Nc2ccc3c(c2)OCCO3)nnc1-c1ccccn1	37	0.9	0.33	10	0.6	-1.2
COc1ccc(N=C2SC(C(N)=O)CC(=O)N2CCc2ccc(OC)c(OC)c2)cc1 (stereo not drawn)	22	0.4	/	64*	0.8	1.8
Cc1ccc(-n2nc3c(c2NC(=O)c2cccs2)CSC3)cc1	72*	0.8	0.6	22	0.3	0.19
OC(COc1ccc2ccccc2c1Cl)CN1CCOCC1 (stereo not drawn)	-17	0.5	-0.23	54*	1.2	0.024
O=C(c1cc(-c2ccc(Cl)cc2)n(-c2ccc(Cl)cc2)n1)N1CCOCC1	24	0.8	/	15	0.8	0.45
CCn1c(=O)cc(SCC(=O)N2CCN(c3ccccc3F)CC2)c2ccccc21	-121	0.6	/	41	2.2*	-0.0051
O=C1CCC(C(=O)Nc2cccc3ccccc23)N1 (stereo not drawn)	-11	1	-0.11	3	1.1	/
CC(=O)Nc1ccc(NS(=O)(=O)Cc2ccccc2)cc1	37	0.4	0.0097	58*	0.6	-0.012
CCCC(=O)c1cc(-c2nc3ccccc3n2C)n(C)c1	27	0.8	-0.04	19	0.7	-0.22
COC(=O)c1cc2nc(-c3ccc(OC)cc3)cc(C(F)(F)F)n2n1	7	1	1.6	-1	0.9	-2.2*
CCCn1c(SCC(=O)N2CCN(c3ccccc3)CC2)nc2ccccc2c1=O	93*	0	-1.1	97*	0.1	0.22
O=C(NCCCN1CCOCC1)c1onc(CSc2ccc(F)c(F)c2)c1C(=O)NCCCN1CCOCC1	/	/	/	/	/	-0.085
COc1ccc2cc(C#N)c(N3CCN(Cc4nnnn4CCC(C)C)CC3)nc2c1	57*	0.4	0.14	59*	0.4	1.1
OC(COc1ccccc1Cl)CN1CCN(CC(O)COc2ccccc2Cl)CC1 (stereo not drawn)	14	0.6	-6.3*	43	0.9	-0.04
O=C(NC1CCCC1)c1cccc(NC(=O)c2ccco2)c1	45	1	/	-1	0.5	-0.49
CCCCCCC(=O)N1C/C=C\C(c2ccc(OC)cc2)N(Cc2ccc(F)cc2)C(=O)[C@H]1Cc1ccccc1 (stereo partly drawn)	/	/	/	/	/	-0.37
CCn1nnnc1NCc1ccc(N2CCCC2)cc1	81*	0.2	-0.21	79*	0.2	-0.39
c1ccc(Oc2cccc(OCCCn3cncn3)c2)cc1	94*	0	/	100*	0.1	0.66
O=C(NCc1ccccc1)C1CCCN1S(=O)(=O)c1cccc2cccnc12 (stereo not drawn)	-80	0.7	-0.13	30	1.8	-0.26
Nc1ccc(-c2nc3ccc(N)cc3o2)cc1	30	0.9	-3.1*	13	0.7	0.92
O=C(O)C1C2CCC(O2)C1C(=O)Nc1cnn(Cc2ccccc2)c1 (stereo not drawn)	20	0.2	/	83*	0.8	-0.18
SMILES	CYP2C9 inh	CYP2C19 act	D1 mod	CYP2C19 inhib	CYP2C9 act	DAT uptake mod
Nc1cc(CN2C(=O)c3ccccc3C2=O)cc(Cl)c1O	-254	0.9	/	14	3.5*	0.19
CCOC(=O)Cc1c[nH]c2ccccc12	9	0.9	0.91	15	0.9	-0.91
Cc1cccc2nc(=S)n(C(=O)c3ccco3)n12	76*	0.3	-0.023	73*	0.2	0.15
COc1ccc(-c2nn(-c3ccccc3)cc2/C=N/N2C(=O)CSC2=S)cc1	30	0.9	/	8	0.7	-0.12
CC1CCN(C(=O)C2(NC(=O)Nc3cccc(F)c3)CCCCC2)CC1	/	/	/	/	/	0.14
O=C(Nc1ccn(Cc2c(F)c(F)c(F)c(F)c2F)n1)c1cccc(Cn2cc([N+](=O)[O-])cn2)c1	27	0.7	/	30	0.7	1.8
Cc1ccc(C(C)n2cc(C(=O)NCc3ccncc3)nn2)cc1 (stereo not drawn)	89*	0.6	0.5	43	0.1	0.42
CN1CCN(C(=O)C2=C[C@@H](c3ccccc3)C[C@@H](OCCCCO)O2)CC1	/	/	/	/	/	-0.17
Cc1cc2ccccc2c(=O)n1CC(=O)NCC(=O)N1CCN(c2cccc(Cl)c2)CC1	-71	1.1	-0.46	-12	1.7	1.1
Cc1ccc(S(=O)(=O)NC(=O)NCc2ccccn2)cc1	5	1	-0.9	0	1	-1
Cc1nnc(SCC(=O)c2cc(C)n(-c3c(C)n(C)n(-c4ccccc4)c3=O)c2C)s1	22	1	-0.49	-4	0.8	0.16
C=CCn1c(SCC(=O)NCCC2=CCCCC2)nc2ccc(Cl)cc2c1=O	56*	0.7	/	29	0.4	-0.97
COc1ccccc1NS(=O)(=O)c1ccc(C)c(C(N)=O)c1	-4	0.1	-0.73	88*	1	-0.56
CCc1ccc(NC(=O)C(=O)NCCN2CCN(C(=O)c3ccco3)CC2)cc1	/	/	/	/	/	-0.24
Cc1ccccc1-n1c(C)nnc1SCc1nc2ccccc2s1	22	0.2	-0.084	76*	0.8	0.32
Cc1nn(-c2ccccc2)c(C)c1/C=N/NC(=O)CSc1nc2ccccc2c(=O)n1-c1ccc(Br)cc1	51*	0.7	/	32	0.5	0.22
Cn1c(SCc2ccc(C(=O)Nc3nccs3)cc2)nnc1-c1ccccc1	68*	0.7	/	32	0.3	-0.056
CN1CCN(S(=O)(=O)c2ccc(SCCOc3ccccc3)nc2)CC1	-43	0.5	-1.9	51*	1.4	/
CCCOc1ccc(N2C(=O)CC(N(CCC)C(=O)CCC(=O)O)C2=O)cc1 (stereo not drawn)	-16	1.1	/	-9	1.2	-0.77
O=C(O)C[C@H]1c2cc(F)ccc2S(=O)(=O)N1C1CCN(Cc2ccccc2)CC1	/	/	/	/	/	-0.16
CCN1CCN(c2ncc3c(n2)CC(c2ccc(OC)c(OC)c2)CC3=O)CC1 (stereo not drawn)	31	1	1.8	-1	0.7	-1
Cc1cc(C)nc(NC(=O)c2ccc(Cl)c(Cl)c2)n1	8	0.7	/	30	0.9	0.15
c1ccc(-c2nc(Sc3ncnc4c3cnn4-c3ccccc3)n[nH]2)cc1	32	0.9	-2.1	10	0.7	/
Cc1nn(-c2ccccc2)c(C)c1NS(=O)(=O)c1ccccc1	91*	0	-0.51	96*	0.1	0.45
COc1ccc(NC2c3ccccc3C(=O)N2c2cccnc2)cc1Cl (stereo not drawn)	58*	0.2	-0.42	81*	0.4	1.5
CSc1nc2ccccc2n1C(=O)NC1CCCCC1	10	0.8	0.59	15	0.9	0.91
